GPR151 ag = activates the human receptor GPR151. Q8TDV0. PathHunter beta-arrestin GPR151 cells, luminescence. activation, % at 11.2 µM. hit rate 1% among 650,000; in the data active means activation above about 4.9%
MITF inh = human MITF inhibition, primary screen. AlphaScreen MITF homodimerization, bead proximity signal. inhibition, % at 2.6 µM. hit rate 0.91% among 650,000; in the data active means inhibition above about 50%
Target sequence (O75030 whole entry, looked up): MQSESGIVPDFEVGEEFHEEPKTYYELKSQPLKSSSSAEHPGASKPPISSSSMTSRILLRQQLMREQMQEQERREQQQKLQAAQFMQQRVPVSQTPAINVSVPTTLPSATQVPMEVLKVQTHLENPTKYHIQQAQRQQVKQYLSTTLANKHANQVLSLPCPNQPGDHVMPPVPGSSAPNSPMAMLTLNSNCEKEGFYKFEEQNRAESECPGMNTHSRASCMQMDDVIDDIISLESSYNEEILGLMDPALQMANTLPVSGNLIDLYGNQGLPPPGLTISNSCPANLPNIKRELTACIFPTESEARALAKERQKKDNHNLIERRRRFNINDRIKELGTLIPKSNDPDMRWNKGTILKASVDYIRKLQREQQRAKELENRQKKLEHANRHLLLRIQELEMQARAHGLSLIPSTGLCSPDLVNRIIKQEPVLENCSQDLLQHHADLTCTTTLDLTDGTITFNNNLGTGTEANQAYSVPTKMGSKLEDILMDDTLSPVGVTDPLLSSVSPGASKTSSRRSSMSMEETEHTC
FBW7 act = activators of human E3 ligase FBW7; Q969H0; AlphaScreen FBW7–phospho-cyclin E peptide binding, activator screen; normalized activity (activation), % at 26.1 µM; hit rate 0.13% among 650,000; AID 1259310; in the data active means normalized activity above about 1.9%;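 further: purified mutant Fbw7 with reduced substrate affinity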
TEAD-YAP inh = TEAD-YAP interaction inhibition; HEK-TIYL cells, TEAD-Gal4/YAP UAS-luciferase luminescence; inhibition, % at 9.12 µM; hit rate 1.4% among 640,000; AID 1259422; in the data active means inhibition above about 32%
GPR151 conf act = confirmation of human GPR151 activators. 6,700 tested, under 10 active. activation, % at 11.2 µM. GPR151 PathHunter beta-arrestin cells, luminescence, 90 min; % of EA-reagent control over plate median. AID 1508609. shares compounds with GPR151 ag;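 active means mean percent activation across replicates above the confirmation screen cutoff of 4.91%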
GPR119 ag = activates human GPR119 in a GPR151 counter-screen; activation, % at 11.2 µM; hit rate 0.3% among 6,700; shares compounds with GPR151 ag; GPR119 PathHunter beta-arrestin cells, luminescence, 90 min; 0 = compound-well median, 100 = enzyme-acceptor control;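 active means mean percent activation in the counterscreen above 29.09%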;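 further: counterscreen on off-target GPR119 to flag nonselective hits from the GPR151 activator screen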
Large screens that a line does not name were inactive (follow-up assays come after a bar, where shown); ! = not confirmed by another sample. Only some compounds are listed: those with a hit (about 3.5% of all), similar ones and a draw of the others.

COc1ccc(F)c(CN2CCCC(CNC(=O)c3cccs3)C2)c1 (configuration not stated)	none
CCc1ccc(NC(=O)CCc2ccc(CC)o2)cc1	GPR151 ag 8.5 | GPR151 conf act inactive | GPR119 ag inactive
CCCOc1ccc(C(=O)Nc2sc3c(c2C(=O)OCC)CCCC3)cc1	GPR151 ag 7.4 | GPR151 conf act inactive | GPR119 ag inactive
COc1ccc(NC(C)C(=O)N/N=C/c2ccccc2Cl)cc1 (configuration not stated)	GPR151 ag 7.3 | GPR151 conf act inactive | GPR119 ag inactive
CCOc1c(C)cc(S(=O)(=O)NCCCCN2CCOC(c3ccccc3)C2)cc1C (configuration not stated)	GPR151 ag 11 | GPR151 conf act inactive | GPR119 ag inactive
CCC(Sc1nc2nc(C)c(Cc3ccc(F)cc3Cl)c(C)n2n1)C(=O)Nc1ccccc1OC (configuration not stated)	GPR151 ag 5.4 | GPR151 conf act inactive | GPR119 ag inactive
O=C(c1ccccc1)N(CCCO)Cc1cc2cc3c(cc2[nH]c1=O)OCO3	none
COc1cc(CN2CCN(C3CCN(C(C)C)CC3)C(CCO)C2)cc(OC)c1OC (configuration not stated)	none
CCCS(=O)(=O)n1c(SCC(=O)c2ccc(Cl)cc2)nc2ccccc21	none
NC(=O)c1ccc(-c2ccc3c(-c4ccc(N5CCNCC5)cc4)[nH]nc3n2)cc1	GPR151 ag 5.9 | GPR151 conf act inactive | GPR119 ag inactive
CCCCCC1C/C(=N/OC(C)=O)C=C(C)C1C(=O)OC (configuration not stated)	GPR151 ag 7.3 | GPR151 conf act inactive | GPR119 ag inactive
CC(=O)N1CCCN(Cc2ccc(OCC(O)CN(C)Cc3ccccc3)cc2)CC1 (configuration not stated)	none
COc1cc(NS(=O)(=O)c2ccc(NC(=O)c3ccc(C(C)=O)cc3)cc2)ncn1	GPR151 ag 5.7 | GPR151 conf act inactive | GPR119 ag inactive
CCOc1ccc(/C=C/C(=O)Nc2cc([N+](=O)[O-])ccc2C)cc1OC	GPR151 ag 6.5 | GPR151 conf act inactive | GPR119 ag inactive
N#Cc1ccc(NC(=O)c2ncn[nH]2)cc1	none
COCCNC(=O)c1ccc2c(=O)n(Cc3ccc(Cl)cc3)c(SCc3cccc([N+](=O)[O-])c3)nc2c1	none
CC(C)(C)NS(=O)(=O)c1ccc2nc(NC(=O)c3cccnc3)sc2c1	GPR151 ag 6.2 | GPR151 conf act inactive | GPR119 ag inactive
CC1(C)CC2CC(C)(CN2C2CCC(=O)N(Cc3cccc(F)c3)CC2)C1 (configuration not stated)	none
COc1ccc(NC2=CC(=O)CCC2)c(OC)c1	GPR151 ag 7.8! | GPR151 conf act inactive | GPR119 ag inactive
CN(C)c1ccc(/C=C/CN2CCCCCC2)cc1	GPR151 ag 4.9 | GPR151 conf act inactive | GPR119 ag inactive
CC(C)OC(NC(=O)C(C(F)(F)F)C(F)(F)F)(C(F)(F)F)C(F)(F)F	none
CCOc1ccc(NC(=O)CN2N=NC3C(=O)N(c4ccc(Cl)cc4)C(=O)C32)cc1 (configuration not stated)	GPR151 ag 5.7 | GPR151 conf act inactive | GPR119 ag inactive
CCCN1CCCc2cc(CCNS(=O)(=O)CC)ccc21	none
Clc1cnc2nc(-c3cccnc3)[nH]c2c1	none
CC(C)n1c(Nc2ccccc2)nc2c(NCCc3ccc(O)cc3)ncnc21	GPR151 ag 6.1 | GPR151 conf act inactive | GPR119 ag inactive
CCCCNC(=O)C(CC)Sc1nnc(-c2ccccc2)c(-c2ccccc2)n1 (configuration not stated)	GPR151 ag 5.5 | GPR151 conf act inactive | GPR119 ag inactive
Cc1nonc1CN(C)C(=O)C1CC12CCN(C(=O)c1ccccc1C(F)(F)F)CC2 (configuration not stated)	GPR151 ag 5.3 | GPR151 conf act inactive | GPR119 ag inactive
O=C(Nc1nnc(N2CCCC2)s1)Nc1ccccc1Br	GPR151 ag 5.5 | GPR151 conf act inactive | GPR119 ag inactive
Cc1cc(N/N=C\c2ccccc2)nc(-c2ccccc2O)n1	none
O=[N+]([O-])c1ccc(OCCCN2CCCCCC2)cc1	none
O=C(Nc1ccc2c(c1)OCCO2)c1oc2ccccc2c1NC(=O)c1c(F)cccc1F	none
CCn1c(=O)c2c(nc(SCC(=O)Nc3cccc(C)c3)n2C)n(C)c1=O	none
CCOC(=O)CC(=O)c1cc2ccc(N(CC)CC)cc2oc1=O	GPR151 ag 5.4 | GPR151 conf act inactive | GPR119 ag inactive
CCCCCCCCCCCCC/C=C/[C@@H](O)[C@H](COP(=O)(O)O)NC(=O)CCCCCCC	GPR151 ag 5.2 (no result: FBW7 act, TEAD-YAP inh) | GPR151 conf act inactive | GPR119 ag inactive
CC1(C)c2ssc(=S)c2-c2ccccc2N1C(=O)c1sc2ccccc2c1Cl	none
Cc1ccc(C(=O)CC(=O)C(=O)Nc2ncccc2O)c(C)c1	GPR151 ag 8.3 | GPR151 conf act inactive | GPR119 ag inactive
CCCN(CCC)C(=O)Cc1ccc(Br)cc1	GPR151 ag 8.4 | GPR151 conf act inactive | GPR119 ag inactive
CC(=O)N(c1cccc2ccccc12)C1C=CS(=O)(=O)C1 (configuration not stated)	GPR151 ag 4.9 | GPR151 conf act inactive | GPR119 ag inactive
O=C(Nc1ccccc1Cl)NC1CC2CCC(C1)N2Cc1ccco1 (configuration not stated)	none
COc1ccc(-c2noc(CN(C(C)C)S(=O)(=O)c3ccc(F)cc3)n2)cc1	GPR151 ag 10.6 | GPR151 conf act inactive | GPR119 ag inactive
Cc1cc(C)n(Cc2cccc(C(=O)N/N=C/c3ccc(O)cc3O)c2)n1	none
COc1ccc(CCNC2CC(=O)N(c3ccc(F)cc3)C2=O)cc1 (configuration not stated)	none
C=CCOc1ccc(C(=O)N(Cc2nc(-c3ccc(OC)c(OC)c3)no2)C(C)C)cc1	GPR151 ag 11.7 | GPR151 conf act inactive | GPR119 ag inactive
O=C(c1cnn(-c2ccccc2)c1-n1cccc1)N1CCN(c2ccccn2)CC1	none
CN(C)S(=O)(=O)c1ccc(NC(=O)c2cc(F)c(F)c(F)c2F)cc1	none
COc1ccc(-n2nc(C(=O)NCC(=O)Nc3ccc(OC)c(OC)c3)c3ccccc3c2=O)c(OC)c1	none
O=C(CCCCCNC(=O)c1ccccc1)N/N=C/c1ccc(Br)cc1	none
O=C(Cn1ccc([N+](=O)[O-])n1)NCc1ccccc1	none
COC(=O)Cn1c2cc(OC)c(OC)cc2c2nc(=O)cc(C)n21	GPR151 ag 8.8 | GPR151 conf act inactive | GPR119 ag inactive
O=C(COC(=O)CCN1C(=O)c2cccc([N+](=O)[O-])c2C1=O)NCC(F)(F)F	GPR151 ag 6.0 | GPR151 conf act inactive | GPR119 ag inactive
N#Cc1c(/N=C\c2ccc(O)cc2O)sc2c1CCCC2	none
CSc1ccc(CN2CCN(C(=O)c3ccc(-c4ccccc4)cc3)CC2)cc1	none
Nc1nc(-c2ccc(C(=O)NC3CC3)cc2)nc2c1ncn2C1CCCCC1	GPR151 ag 6.2 | GPR151 conf act inactive | GPR119 ag inactive
C=CCNC(=O)c1sc2nc3ccc(C(C)C)cc3cc2c1N	none
CSc1ncc(CN2CCCC(N3CCN(c4ccccc4)CC3)C2)cn1 (configuration not stated)	GPR151 ag 8.8 | GPR151 conf act inactive | GPR119 ag inactive
CCCCCC1CCC(C(=O)Oc2ccc(O)cc2)CC1 (configuration not stated)	none
COc1cc(C(=O)Nc2ccc3oc(-c4ccc(I)cc4)nc3c2)cc(OC)c1OC	GPR151 ag 20.9 | GPR151 conf act inactive | GPR119 ag inactive

High-throughput results (PubChem BioAssay)
